High-throughput results as filed in PubChem.
This is one part of a sample in which hits are shown more often than they occur.
DUX4 txn inh = inhibitors of DUX4-driven ZSCAN4 reporter expression, primary screen, 293T cells, Gaussia and Italica luciferase. 293T-iDUX4 ZSCAN4-Gaussia luciferase reporter, 24 h; active compounds read low. activity change, negative = inhibition, % (no concentration beside the values). hit rate 0.8% among 37,000. AID 1224904, 2016;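 active means mean inhibition of at least 10% in the main channel, exceeding the control channel by a set limit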
Hits are given with their value; n = inactive; ! = not confirmed by another sample.

SMILES	DUX4 txn inh
C/C=C/c1ccc(C2[C@@H]3CN(C(=O)Cc4ccncc4)C[C@H]2N3)cc1 (some centres not stated)	n
CO[C@H](CN(C)S(=O)(=O)c1ccc(F)cc1)[C@H](C)CN([C@H](C)CO)S(=O)(=O)c1cccc(Cl)c1	n
C[C@H](CO)N1C[C@H](C)[C@H](CN(C)C(=O)Nc2ccc(F)cc2)Oc2c(NC(=O)C3CCCCC3)cccc2C1=O	n
COc1ccc(CN2CC3(CN(C(=O)c4ccccc4)C3)c3c([nH]c4cc(OC)ccc34)[C@@H]2CO)cc1	-51
CCCC(=O)N1CC2(C1)CN(Cc1ccc(Cl)cc1)[C@H](CO)c1[nH]c3cc(OC)ccc3c12	-80
Cc1ccccc1S(=O)(=O)N1CC[C@H]2[C@@H](CO)N(C)c3ccc(Br)cc3[C@H]21	n
C(=C\c1ccc(C2[C@@H]3CN(Cc4ccccn4)C[C@H]2N3)cc1)/c1ccccc1 (some centres not stated)	-32
OC[C@@H]1[C@@H](c2ccc(C#Cc3ccccc3F)cc2)[C@@H]2CN(Cc3cncnc3)CCCCN12	n
CO[C@@H]1CN(C)C(=O)c2ccc(NC(C)=O)cc2OC[C@H](C)N(Cc2cccnc2)C[C@H]1C	n
COc1ccc2c3c([nH]c2c1)[C@H](CO)N(Cc1ccc(F)cc1)CC31CN(C(C)=O)C1	n
CCCN1C[C@@H](C)[C@@H](OC)CN(C)C(=O)c2cc(NC(=O)c3ccccc3F)ccc2OC[C@H]1C	n
CC(C)C#Cc1ccc([C@@H]2[C@@H](CO)N3C(=O)CN(C(=O)Cc4cccnc4)C[C@@H]23)cc1	n
CN1[C@@H]2c3ccc(C4=CCCCC4)c(=O)n3C[C@H]1[C@H](CO)[C@H]2C(=O)NCc1cccc(F)c1	n
CC(C)(O)C#Cc1ccc([C@@H]2[C@@H](CO)N3CCCCN(C(=O)c4ccc(F)cc4)C[C@H]23)cc1	n
COc1ccc(CN2CC3(CCN(C(=O)c4ccccc4)CC3)c3c([nH]c4cc(OC)ccc34)[C@@H]2CO)cc1	n
C/C=C/c1ccc(C2[C@@H]3CN(C(=O)Cc4ccccc4)C[C@H]2N3)cc1 (some centres not stated)	n
CCCN1[C@@H]2Cn3c(ccc(-c4ccccc4F)c3=O)[C@H]1[C@@H](C(=O)NCc1ccccn1)[C@@H]2CO	n
O=S(=O)(c1ccccc1)N1CCCCN2[C@@H](CO)[C@H](c3ccc(C#CC4CCCC4)cc3)[C@@H]2C1	n
OC[C@@H]1[C@@H](c2ccc(-c3cccc(F)c3)cc2)[C@H]2CN(CCC(F)(F)F)CCCCN12	-35.3
CNC[C@H]1Oc2ccc(NC(=O)NC3CCCCC3)cc2CC(=O)N([C@@H](C)CO)C[C@@H]1C	n
O=C(c1cccc(F)c1)N1CCCCN2[C@H](CO)[C@@H](c3ccc(-c4ccccc4)cc3)[C@H]2C1	n
O=C(CN1CCOCC1)N1C[C@@H]2N[C@H](C1)C2c1ccc(/C=C/c2ccccc2)cc1 (some centres not stated)	n
CCCN1[C@@H]2c3ccc(-c4ccccc4)c(=O)n3C[C@H]1[C@H](CO)[C@H]2C(=O)NCCCN1CCOCC1	n
CCCC(=O)N1CC2(C1)CN(C(=O)C1CCOCC1)[C@H](CO)c1[nH]c3cc(OC)ccc3c12	n
OC[C@@H]1[C@H](c2ccccc2)C2(CN(CCC(F)(F)F)C2)N1Cc1cccnc1	n
SMILES	DUX4 txn inh
COc1ccc(C#Cc2ccc([C@H]3[C@H]4CN(C(=O)Nc5ccccc5F)CCCCN4[C@H]3CO)cc2)cc1	n
O=C(C[C@H]1C[C@@H]2c3cc(NC(=O)CC4CC4)ccc3O[C@@H]2[C@H](CO)O1)NCc1cc(F)ccc1F	n
O=C(C1CC1)N1C[C@H]2[C@@H](c3ccccc31)[C@H](CO)N2C(=O)c1ccccn1	n
N#Cc1ccc(-c2ccc(C3[C@@H]4CN(C(=O)C5CCCCC5)C[C@H]3N4)cc2)cc1 (some centres not stated)	-52!
COc1ccc2c3c([nH]c2c1)[C@@H](CO)N(C(C)=O)CC31CN(C(=O)c2cccc(F)c2)C1	n
COc1ccc2c3c([nH]c2c1)[C@H](CO)N(Cc1ccncc1)CC31CN(C(=O)Cc2ccncc2)C1	n
C[C@@H]1CN([C@@H](C)CO)C(=O)c2ccccc2-c2ccccc2CO[C@@H]1CN(C)Cc1ccc(O)cc1	n
O=C(Cc1ccncc1)N1C[C@@H]2N[C@H](C1)C2c1ccc(-c2ccccc2)cc1 (some centres not stated)	n
CCN1[C@@H]2c3ccc(-c4cccc(F)c4)c(=O)n3C[C@H]1[C@H](CO)[C@H]2C(=O)N(C)C	n
O=S(=O)(c1ccccc1)N1CCCCN2[C@H](C1)[C@@H](c1ccc(-c3ccccc3)cc1)[C@@H]2CO	n
C[C@@H]1CCCCO[C@@H](CN(C)S(=O)(=O)c2ccccc2)[C@@H](C)CN([C@@H](C)CO)C(=O)c2cc(NS(C)(=O)=O)ccc2O1	n
CCC(=O)N1CC(=O)N2[C@@H](CO)[C@@H](c3ccc(-c4ccccc4F)cc3)[C@@H]2C1	n
COc1ccc(NC(=O)N2C[C@@H]3N[C@H](C2)C3c2ccc(-c3cncnc3)cc2)cc1 (some centres not stated)	n
c1cc(-c2ccc(C3[C@@H]4CN(Cc5nccs5)C[C@H]3N4)cc2)ccn1 (some centres not stated)	n
Cc1ccccc1S(=O)(=O)N1CCCCN2[C@H](CO)[C@@H](c3ccc(-c4cccc(F)c4)cc3)[C@@H]2C1	-19.6
COc1ccc2c3c([nH]c2c1)[C@@H](CO)N(C)CC31CCN(C(=O)C2CC2)CC1	n
OC[C@H]1[C@@H](c2ccc(-c3cccc(F)c3)cc2)[C@H]2CN(CCC(F)(F)F)CCCCN21	-47.1
COc1ccc2c3c([nH]c2c1)[C@H](CO)NCC31CN(S(=O)(=O)c2ccccc2)C1	n
COCC#Cc1ccc([C@@H]2[C@H](CO)N3CCCCN(S(=O)(=O)c4ccc(OC)cc4)C[C@@H]23)cc1	n
Cc1ccccc1-c1ccc2c(c1)O[C@@H](CN(C)Cc1ccncc1)[C@H](C)CN([C@H](C)CO)S2(=O)=O	n
CC(=O)N1CC2(C1)[C@H](c1ccc(-c3cccc(F)c3)cc1)[C@H](CO)N2CC1CC1	n
OC[C@@H]1[C@@H](c2ccc(C#Cc3ccccc3F)cc2)[C@@H]2CN(CC3CCOCC3)CCCCN12	-28.1
Cc1ccccc1S(=O)(=O)N1CC[C@@H]2[C@@H](CO)N(C)c3ccc(Br)cc3[C@@H]21	-23.1
CCC(=O)N1[C@H](C(=O)N(C)C)[C@@H](CO)[C@@H]2Cn3c(ccc(-c4ccccc4)c3=O)[C@@H]21	n
CN1CCN(C(=O)C[C@H]2CC[C@H]3[C@@H](COC[C@@H](O)CN3S(=O)(=O)c3cccc(Cl)c3)O2)CC1	n
SMILES	DUX4 txn inh
O=C(C1CC1)N1CCCCN2[C@H](CO)[C@@H](c3ccc(-c4cccc(F)c4)cc3)[C@@H]2C1	-23.2
COc1ccccc1NC(=O)Nc1ccc2c(c1)C(=O)N(C)C[C@@H](OC)[C@H](C)CN[C@@H](C)CO2	n
C[C@@H]1CN([C@H](C)CO)C(=O)c2ccccc2-c2ccccc2CO[C@@H]1CN(C)Cc1ccc2c(c1)OCO2	n
COc1cccc(S(=O)(=O)N2CC[C@H]3[C@H](CO)Nc4ccc(Br)cc4[C@H]32)c1	n
C[C@@H]1COCn2nncc2CC[C@@H](Cc2ccc(Cl)cc2)C(=O)N1	n
CO[C@@H]1CN(C)C(=O)c2ccc(NC(=O)c3nc4ccccc4s3)cc2OC[C@@H](C)N(Cc2cccnc2)C[C@H]1C	-64.9
